The text below walks through data of PubChem BioAssay (NCATS).

A short description of assay [1]: Cell Viability - N2a (AID 540).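 Further: plate controls were DMSO alone for no effect and tamoxifen control for full effect; nearly all actives have a fitted effect of over 45% in size.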 Particulars: N2a mouse neuroblastoma cell viability; at 92.2 µM (top of the series). The method in brief:
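Mouse neuroblastoma N2a cells (1500/well) were preincubated 5 hr at 37 °C, then exposed to compounds for 40 hr at 37 °C in complete medium. Viability was read as intracellular ATP by CellTiter-Glo luminescence; AC50 from Hill fits.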

The nature of assay [2]: Cellular Toxicity (caspase-3) HepG2 (AID 654).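 Further: cells exposed to compound for 16 hours before reading; 0% = DMSO alone and 100% = caspase signal from 100 µM tamoxifen.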 The method in brief: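 HepG2 cells (1500/well) in complete medium were treated with compounds for 16 hr at 37 °C. Caspase-3/7 activity was then read as luminescence from peptide-aminoluciferin cleavage. AC50 came from Hill fits, normalized to DMSO and 100 uM tamoxifen.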
A short description of assay [3]: Cellular Toxicity (caspase-3) Hek293 (AID 664).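 Further: cells exposed to compound for 16 h at 37 °C before readout.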 The method in brief: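 HEK293 cells were exposed to compounds in complete medium for 16 hr at 37 °C, then caspase-3/7 activity was read by Caspase-Glo 3/7 luminescence after 20 min at room temperature. Data normalized to DMSO and 100 uM tamoxifen; AC50 from Hill fits.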
The nature of assay [4]: MultiTox-Fluor Cytotoxicity Assay - LYMP1-002 - Live Cells (AID 955). Further: on the % scale 0 is the no-effect control and ±100 the full control effect. In outline:
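Human lymphoblastoid LYMP1-002 cells, 2500/well in complete medium, rested 5 hr at 37 C, then exposed to compounds for 16 hr at 37 C. Live-cell protease cleavage of GF-AFC read by fluorescence (Ex/Em 405/510) after 60 min at room temperature; AC50 from Hill fits.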

Assay [5] is described as follows: MultiTox-Fluor Cytotoxicity Assay - LYMP1-002 - Dead Cells (AID 960).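 Further: 0% = DMSO and 100% = tetraoctylammonium bromide; nearly all actives have a fitted effect of over 60% in size.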 The method in brief: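 Human lymphoblastoid cells (LYMP1-002), 2500/well in complete medium, were exposed to compounds for 16 hr at 37 C. Dead-cell protease activity was read as bis-AAF-R110 fluorescence (Ex/Em 485/520), normalized to DMSO and 15 uM tetraoctylammonium bromide; AC50 from Hill fits.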

Assay [6] in a line: MultiTox-Fluor Cytotoxicity Assay - LYMP1-003 - Live Cells (AID 962).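 Further: 0% = DMSO only and full loss = 92 µM tetraoctylammonium bromide; cytotoxic hits lower the live-cell protease signal.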 In outline:
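LYMP1-003 human lymphoblastoid cells (2500/well) in complete medium were preincubated 5 hr at 37 C, then exposed to compounds for 16 hr at 37 C. Live-cell protease cleavage of GF-AFC read by fluorescence (Ex/Em 405/510); AC50 from Hill fits.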

Assay [7] is described as follows: Cell Viability - LYMP1-003 - Assay at 24 hr (AID 963).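 Further: plate controls were DMSO only for no effect and tetraoctylammonium bromide positive control for full effect.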 In outline: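 Human lymphoblastoid LYMP1-003 cells (2500/well) were rested 5 hr at 37 C, then exposed to compounds in complete medium for 24 hr at 37 C. Cellular ATP was quantified by CellTiter-Glo luminescence, and AC50 values came from Hill fits of concentration-response data.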
Assay [8] can be described thus: Cell Viability - LYMP2-003 (AID 965).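 Further: cells exposed to compounds for 24 h before reading; nearly all actives have a fitted effect of over 50% in size.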 Further: potency means the concentration at half of the fitted maximal effect.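 On activity change, negative = cytotoxicity: 0% = DMSO only and full effect = 92 µM tetraoctylammonium bromide.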 In outline:
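CellTiter-Glo luminescence quantified ATP loss after 24 h compound treatment of LYMP2-003 lymphoblastoid cells at 37 C. Titration series were fitted with the standard Hill equation to give AC50.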

Assay [9] can be described thus: Cell Viability - LYMP2-005 (AID 967). Further: potency means the concentration at half of the fitted maximal effect. In outline: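 LYMP2-005 human lymphoblastoid cells (2500/well) were treated with compounds for 24 h at 37 C. Intracellular ATP was then measured by CellTiter-Glo luminescence after 30 min at room temperature. AC50 values came from Hill-equation fits of qHTS concentration-response data.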
Assay [10] can be described thus: Cell Viability - LYMP2-011 (AID 969).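 Further: 0% = DMSO only and full inhibition = 92 µM tetraoctylammonium bromide; nearly all actives have a fitted effect of over 60% in size.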 The method in brief:
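Human lymphoblastoid cells (2500/well) were plated in complete medium, preincubated 5 hr at 37 C, then exposed to compounds for 24 hr at 37 C. Intracellular ATP was read by CellTiter-Glo luminescence, and AC50 came from Hill-equation concentration-response fits.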

Assay [11] is described as follows: Cell Viability - LYMP2-013 (AID 970).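 Further: 0% = DMSO only and full inhibition = tetraoctylammonium bromide control; nearly all actives have a fitted effect of over 55% in size.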 In outline: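 Human lymphoblastoid cells, 2500/well, were preincubated 5 hr at 37 C, then treated with compounds for 24 hr at 37 C in complete medium. Intracellular ATP was read by CellTiter-Glo luminescence; AC50 from Hill-equation fits of concentration-response data.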
A short description of assay [12]: Cell Viability - LYMP2-015 (AID 971). Further: nearly all actives have a fitted effect of over 55% in size. Further: potency means the concentration at half of the fitted maximal effect. The method in brief: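 Human lymphoblastoid cells (2500/well) in complete medium were preincubated 5 hr at 37 C, then compound-treated 24 hr at 37 C. Intracellular ATP was read by CellTiter-Glo luminescence after 30 min at room temperature; AC50 came from Hill-equation concentration-response fits.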
The nature of assay [13]: Cell Viability - LYMP2-025 (AID 976).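 Further: plate controls were DMSO only for no effect and tetraoctylammonium bromide control for full effect.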 The method in brief:
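Human lymphoblastoid LYMP2-025 cells (2500/well) were pre-incubated 5 hr at 37 C, then treated with compounds for 24 hr at 37 C in complete medium. Viability was read as intracellular ATP by CellTiter-Glo luminescence; AC50 from Hill fits.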

Assay [14] is described as follows: Cell Viability - LYMP2-006 (AID 978). Further: on the % scale 0 is the no-effect control and ±100 the full control effect; nearly all actives have a fitted effect of over 60% in size. In outline:
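Potency values are Hill-fit AC50s for decreases in intracellular ATP (CellTiter-Glo luminescence). LYMP2-006 lymphoblastoid cells, 2500 per well, were exposed to compound in complete culture medium for 24 hr at 37 C.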

A short description of assay [15]: Cell Viability - LYMP2-008 (AID 980). Further: nearly all actives have a fitted effect of over 60% in size. Further: potency means the concentration at half of the fitted maximal effect. On activity change, negative = cytotoxicity: on the % scale 0 is the no-effect control and ±100 the full control effect. In outline:
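Human lymphoblastoid cells (2500/well) were plated, held 5 hr at 37 C, then exposed to compounds for 24 hr at 37 C in complete medium. Intracellular ATP was read by CellTiter-Glo luminescence; AC50 from Hill-fitted concentration-response.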

The nature of assay [16]: Cell Viability - LYMP1-002 - Assay at 24 hr (AID 993). Further: on the % scale 0 is the no-effect control and ±100 the full control effect. In outline: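 Human lymphoblastoid LYMP1-002 cells, 2500/well in complete medium, were treated with compounds for 24 h at 37 C; intracellular ATP was read by CellTiter-Glo luminescence. AC50 values came from Hill-equation fits of qHTS concentration-response data.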
Assay [17] can be described thus: Cell Viability - LYMP1-002 - Assay at 40 hr (AID 994). The method in brief: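 Human lymphoblastoid cells, 2500/well in complete medium, were preincubated 5 hr at 37 C, then exposed to compounds for 40 hr at 37 C. Intracellular ATP was read by CellTiter-Glo luminescence after 30 min at room temperature; AC50 from Hill-equation fits.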
Assay [18] addresses Peroxisome proliferator-activated receptor delta (Homo sapiens) (UniProt Q03181). The experiment in a line: qHTS assay for small molecule agonists of peroxisome proliferator-activated receptor delta signaling (AID 588534; calls by dose curve;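 further: 0% = DMSO basal wells and 100% = positive control agonist at 10 µM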). The method in brief:
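Cell-based beta-lactamase reporter assay run in agonist mode: cells seeded and incubated 5 hrs at 37 C, compounds added and incubated 18 hrs at 37 C. CCF4 dye fluorescence read after 2 hrs at RT; EC50 and efficacy from Hill fits.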
For orientation: qHTS replaces the single test concentration by a dilution series.

For assay [19], the target named is Peroxisome proliferator-activated receptor alpha (Homo sapiens) (UniProt Q07869). The experiment in a line: qHTS assay for small molecule agonists of the peroxisome proliferator-activated receptor alpha (PPARalpha) signaling pathway (AID 651778). Further: % of control where 0% means no effect. Particulars: PathHunter PPARalpha complementation, chemiluminescence, 6 h; active compounds read high. The method in brief: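 Enzyme-fragment complementation assay in which ligand-bound PPARalpha translocates and forms an active enzyme that generates chemiluminescence. Cells were plated overnight, exposed to compound for 6 hr at 37 C, and then given detection reagent for 60 min at room temperature.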
Chain of Peroxisome proliferator-activated receptor alpha (Homo sapiens) (Q07869 whole entry, looked up, the tested form may be a part): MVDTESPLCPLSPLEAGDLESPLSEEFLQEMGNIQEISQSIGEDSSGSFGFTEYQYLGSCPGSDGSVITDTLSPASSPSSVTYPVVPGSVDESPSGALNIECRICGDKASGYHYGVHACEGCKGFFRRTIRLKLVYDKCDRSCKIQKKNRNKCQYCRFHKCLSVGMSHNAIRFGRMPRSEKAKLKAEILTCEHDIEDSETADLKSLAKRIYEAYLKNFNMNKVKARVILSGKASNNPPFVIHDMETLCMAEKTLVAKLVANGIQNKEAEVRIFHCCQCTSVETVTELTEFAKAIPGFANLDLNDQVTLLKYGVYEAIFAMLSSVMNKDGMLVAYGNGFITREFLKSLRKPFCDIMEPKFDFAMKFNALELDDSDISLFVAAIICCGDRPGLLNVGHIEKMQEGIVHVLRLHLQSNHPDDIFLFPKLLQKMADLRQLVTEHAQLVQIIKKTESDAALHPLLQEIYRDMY

The nature of assay [20]: qHTS assay for small molecule agonists of the antioxidant response element (ARE) signaling pathway measured by Nrf2-dependant transcriptional activity (AID 720636; active means well fitted curve in the direction sought with a large enough effect in the repeat runs; an effect the other way counts as inactive or inconclusive; further: % of control where 0% means no effect). In outline:
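Nrf2-dependent transcription read as ONE-Glo luciferase signal from ARE-luc HepG2 reporter cells after 16 hr compound treatment at 37 C, 5% CO2, in assay medium with 1% dialyzed FBS.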

Values joined by “and” are separate entries in the source; they are usually repeats but may differ in a detail not shown here. Equal values may be shown once. A number with no mark means an inactive call. Records with an inconclusive call do not appear. Active and inactive are the calls of the source. Unless noted, the call rests on the fitted dose curve; in most records, active means well fitted curve in the direction sought with a large enough effect; inconclusive means small, poorly fitted or top-dose-only effect, or another doubt; inactive means no such curve, though single readings can be large; an effect the other way counts as inactive or inconclusive.

Chain of Peroxisome proliferator-activated receptor delta (Homo sapiens) (Q03181 whole entry, looked up): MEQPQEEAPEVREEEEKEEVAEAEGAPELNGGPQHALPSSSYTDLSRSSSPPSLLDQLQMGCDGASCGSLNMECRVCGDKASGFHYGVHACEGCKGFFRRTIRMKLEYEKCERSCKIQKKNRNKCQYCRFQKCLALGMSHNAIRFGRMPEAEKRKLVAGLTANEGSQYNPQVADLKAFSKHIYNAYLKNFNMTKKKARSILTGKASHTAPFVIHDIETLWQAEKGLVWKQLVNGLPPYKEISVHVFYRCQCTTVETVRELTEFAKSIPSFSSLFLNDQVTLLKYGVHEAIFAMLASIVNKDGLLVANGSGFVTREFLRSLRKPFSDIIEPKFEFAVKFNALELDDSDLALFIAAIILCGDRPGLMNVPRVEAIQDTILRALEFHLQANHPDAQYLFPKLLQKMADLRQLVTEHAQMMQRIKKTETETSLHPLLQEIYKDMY

In the case of `Clc1ccc2ccccc2c1`, in assay [1], the activity change, negative = cytotoxicity was 3.7%. Further, the result in assay [2], in assay [3], in [4], in assay [18] and in [20] was inactive. The Potency result in assay [5], in assay [6], in assay [7], in assay [8], in assay [9] and in assay [10] was “inactive” each time. In addition, the Potency result in [11], in assay [12], in assay [13], in assay [14], in assay [15] and in assay [16] was “inactive” in each case. In addition, in assay [17], the Potency entry was “inactive”. In [19], the max response was 0.9%.

As for `CC(C)(C)OO`, the activity change, negative = cytotoxicity in assay [1] is 1.33% and -10.7%. In addition, the call in assay [2], in assay [3], in [4], in [18] and in [20] was inactive. Besides, the Potency result in assay [5], in assay [6], in [7], in assay [8], in assay [9] and in assay [10] was “inactive” each time. The Potency result in [11], in [12], in assay [13], in assay [14], in [15] and in assay [16] was “inactive” each time. Further, the Potency result in [17] was “inactive”. In addition, the max response in assay [19] is -2.75% and -4.99%.

For the compound `COc1ccc(C=O)cc1OC`, the activity change, negative = cytotoxicity in assay [1] was -19.3%. In addition, the call in assay [2], in [3], in [4] and in assay [20] was inactive. Besides, the Potency result in assay [5], in assay [6], in assay [7], in assay [8], in assay [9] and in assay [10] was “inactive” throughout. Moreover, the Potency entry in assay [11], in assay [12], in assay [13], in assay [14], in [15] and in [16] was “inactive” each time. The Potency entry in assay [17] is “inactive”. Further, the max response in assay [19] is 0.927% and -2.24%.

For `CC(C)(OO)c1ccccc1`, the activity change, negative = cytotoxicity in [1] was 3.56%. Besides, the call in assay [2], in [3], in assay [4], in assay [18] and in assay [20] was inactive. The Potency entry in [5], in assay [6], in [7], in [13], in assay [14] and in [16] was “inactive” each time. Besides, the Potency result in [17] is “inactive”. Further, the Potency is 50.1 µM (active) in [8], 39.8 µM (active) in [9], 39.8 µM (active) in [12] and 39.8 µM (active) in assay [15]. Further, in assay [19], the max response is -1.59% and -0.102%.

Regarding `OCC1CO1` (stereo unspecified), the activity change, negative = cytotoxicity in assay [1] is -10.8%. Also, the compound was classed as inactive in assay [2], in assay [3], in assay [4], in assay [18] and in assay [20]. The Potency entry in [5], in assay [6], in assay [7], in assay [8], in [9] and in [10] was “inactive” in each case. Moreover, the Potency entry in assay [11], in assay [12], in [13], in [14], in [15] and in [16] was “inactive” each time. In [17], the Potency entry was “inactive”. In addition, the max response in [19] was -0.572% and -0.317%.

For `c1nc[nH]n1`, the activity change, negative = cytotoxicity in [1] was -1.04%. Also, the compound was classed as inactive in [2], in assay [3], in [4], in assay [18] and in assay [20]. For the same compound, the Potency result in assay [5], in [6], in [7], in [9], in assay [10] and in assay [11] was “inactive” each time. The Potency entry in [12], in assay [13], in assay [14], in [15], in assay [16] and in assay [17] was “inactive” each time. Moreover, in assay [19], the max response was 7.97%.

With `CC(C)(C)OOC(C)(C)C`, in assay [1], the activity change, negative = cytotoxicity is -8.54%. Also, the compound was classed as inactive in [2], in assay [3], in assay [4], in assay [18] and in assay [20]. The Potency entry in assay [5], in assay [6], in assay [7], in assay [8], in assay [9] and in assay [10] was “inactive” each time. Besides, the Potency result in assay [11], in assay [12], in [13], in assay [14], in assay [15] and in assay [16] was “inactive” throughout. The Potency result in assay [17] was “inactive”. Further, in assay [19], the max response is 0.694%.

`NC(=S)Nc1ccccc1`: in assay [1], the activity change, negative = cytotoxicity is -0.295% and -0.273%. The result in [2], in assay [3], in [4], in assay [18] and in assay [20] was inactive. The Potency result in assay [5], in assay [6], in assay [7], in assay [8], in [9] and in assay [10] was “inactive” throughout. Further, the Potency result in assay [11], in [12], in [13], in assay [14], in assay [15] and in [16] was “inactive” in each case. The Potency result in [17] was “inactive”. The max response in assay [19] was -6.31% and -5.47% and -0.622%.
